For 59 compounds, Potency results are on record in PubChem BioAssay AID504848 (National Center for Advancing Translational Sciences (NCATS), 2011).

Out of some 2,300 compounds screened, about 1,400 (61%) were called active. Roughly 29% stayed inconclusive and do not appear here. Calls come from the whole dose curve; as a rule, active = well fitted inhibition curve with a large enough effect; inconclusive = small, poorly fitted or top-dose-only effect, or effect the other way; inactive = no such curve, though single readings can be large or run the other way. So high a share suggests a set chosen from earlier hits. This is one part of the list.
Potency is the fitted concentration of half-maximal effect.

The nature of the assay: Confirmation screen for delayed death inhibitors of the malarial parasite plastid, 96 hour incubation. Note: nearly all actives have a fitted effect of over 60% in size. The note with it: P. falciparum luciferase growth in erythrocytes; series mostly up to 28.7 µM. In outline:
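Erythrocytes infected with luciferase-expressing P. falciparum (2% hematocrit, 0.1% parasitemia final) in RPMI 1640 with 0.5% Albumax, exposed to compounds 96 h at 37 C, 5% CO2. Growth inhibition read as decreased luciferase luminescence.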
Take `NC(=O)COc1ccc(NC(=O)CC23CC4CC(CC(C4)C2)C3)cc1`: the Potency was 11.2 µM (active). On to `Cc1ccc(C)c(N(CC(=O)Nc2cc(Cl)ccc2Oc2ccccc2)S(C)(=O)=O)c1`, for which the Potency is 8.91 µM (active). As for `COc1ccc2cc3[n+](cc2c1OC)CCc1cc2c(cc1-3)OCO2`, the Potency is 0.501 µM (active). Consider `CCCCCn1c(=O)c2ccccc2n2c(CCl)nnc12`, for which the Potency was 6.31 µM (active). For `CSCCn1c(C(C)(C)C)cc(C(=O)O)c1C`, the Potency result was “inactive”.

Take `CCN(CC)c1ccc(-c2sc(Nc3ccccc3)n[n+]2-c2ccc(F)cc2)cc1`: the Potency was 12.6 µM (active).

For the compound `CCOC(=O)CC(Nc1nc(N2CCOCC2)nc(N2CCOCC2)n1)c1ccccc1Cl` (centres undefined), the Potency was 3.98 µM (active). The figure for `NC(=O)c1ccc(NC(=O)C#Cc2ccccc2)cc1` is 1 µM (active); for `CC1CN(C(=O)N2c3ccccc3Sc3ccccc32)CC(C)O1` (centres undefined) it is 10 µM (active); for `Clc1ccc2nnnc(-c3ccccc3)c2c1` it is 3.55 µM (active). The figure for `Cc1cccc(N2CCN(C(=O)C3CCN(c4ncnc5c4nc4n5CCCCC4)CC3)CC2)c1C` is 11.2 µM (active). The figure for `Cc1ccc(OCCSCc2nnc(NC(=O)Nc3cccc(Cl)c3)s2)cc1` is 2 µM (active). In the case of `Cc1cccc(NC(=O)c2cn(-c3ccccc3)nc2-c2ccccc2)c1`, the Potency was 14.1 µM (active).

In the case of `O=C(CSc1nc(-c2ccco2)cc(C(F)(F)F)n1)Nc1ccccc1C(F)(F)F`, the Potency is 12.6 µM (active). The figure for `NC1=NC[C@H](Cc2ccc(O)cc2)N1CCc1cccc(F)c1` is 3.16 µM (active); for `CC(C)C(=O)NC(=S)Nc1ccc(S(=O)(=O)NC2CCCCC2)cc1` it is “inactive”; for `CCOC(=O)C1=C(C)N=c2s/c(=C\c3ccc(OCC(=O)O)cc3)c(=O)n2C1c1ccc(OC(C)C)cc1` (centres undefined) it is 2.51 µM (active). The figure for `Cc1cccc(Cn2nc(C(C)(C)C)cc2C(=O)Nc2ccc(F)cc2)c1` is 3.55 µM (active).

`Cc1ccc(Nc2cc(C)nc3ccc(C)cc23)cc1`: the Potency is 10 µM (active). The figure for `CC(C)N(C(=O)CSc1nnc(-c2ccc3c(c2)OCO3)n1C)C(C)C` is 10 µM (active); for `CCOc1ccc(CNC(=O)c2cc3oc4ccccc4c3n2C)cc1` it is “inactive”; for `Cc1oc(-c2ccccc2F)nc1CS(=O)(=O)CC(=O)NCCCN1CCN(C)CC1` it is “inactive”.

On to `Cc1ccc2cc3cc(C(=O)NCCCN4CCCC4=O)oc3nc2c1`, for which the Potency was 1 µM (active).

As for `Cc1ncc(CO)c(/C=N/NC(=S)Nc2ccc(F)cc2)c1O`, the Potency was 14.1 µM (active). Take `COc1ccc(CN(C(=O)/C=C/C(=O)c2ccc(OC)cc2O)C(C(=O)NC2CCCCC2)c2ccncc2)cc1` (centres undefined): the Potency is 6.31 µM (active). Turning to `C=C1C(=O)O[C@@H]2[C@H]1CC[C@H](C)[C@]1(O)CCC(=O)[C@@]21C`, the Potency was 7.08 µM (active). The figure for `COc1ccc(-c2c(-c3ccc(OC)c(C)c3O)n[nH]c2C)cc1` is 10 µM (active). The figure for `O=C(CCCN1C(=O)/C(=C\c2cccs2)SC1=S)Nc1ccc(O)cc1` is 3.98 µM (active). The figure for `COc1cc(/C=C(/C(=O)c2cccs2)c2nc3ccccc3[nH]2)ccc1O` is 3.98 µM (active); for `Cc1cc(=O)oc2c3c(cc(OCC(=O)Nc4cccnc4)c12)OC(C)(C)CC3` it is 1.26 µM (active).

As to `Nc1nonc1-n1nnc(C(=O)N/N=C/c2ccc(Cl)cc2)c1-c1ccc2c(c1)OCO2`, the Potency was 0.0316 µM (active).

Regarding `c1ccc(SCc2cn(C[C@H]3CC[C@@H]([C@@H]4CC[C@H](Cn5cc(CSc6ccccc6)nn5)O4)O3)nn2)cc1`, the Potency is 11.2 µM (active).

In the case of `O=C(Cn1c(=O)c(=O)n(Cc2ccccc2)c2ccc(Cl)cc21)Nc1cccc(F)c1`, the Potency was 12.6 µM (active). For the compound `CCCSCCCNC(=O)c1ccccc1NC(=O)C1=CSCCO1`, the Potency is 12.6 µM (active).

As to `O=C(Nc1ccncc1)c1ccc(Cl)c(S(=O)(=O)N2CCCC2)c1`, the Potency was 8.91 µM (active).

With `CCN(CC)CCn1c(SCC(=O)NCc2ccccc2)nc2c(sc3ccccc32)c1=O`, the Potency was 5.01 µM (active). For the compound `CCC(C(=O)NCCc1ccccc1OC)n1nc(C)c2c(C)n(-c3ccccc3)nc2c1=O` (centres undefined), the Potency was 10 µM (active). Consider `C#CC[N+]1(CC#Cc2ccc(C#CC[N+]3(CC#C)CCOCC3)cc2)CCOCC1`, for which the Potency was 5.62 µM (active). The entry for `O=C(COc1ccccc1)Nc1nnc(-c2ccc(F)cc2)o1` is “inactive”.

Take `COc1ccccc1OCC(=O)Nc1nc2c(s1)CCCC2`: the Potency result is “inactive”.

For the compound `Cc1ccc(-c2csc(SCC(=O)c3c(N)n(C4CC4)c(=O)[nH]c3=O)n2)cc1`, the Potency result was “inactive”. The figure for `COc1ccc(S(=O)(=O)N2CCC(C(=O)Nc3ccccc3N3CCCCC3)CC2)cc1OC` is 7.94 µM (active); for `Cc1ccc(-n2c(Cl)c(Cl)nc(Cl)c2=O)cc1` it is 11.2 µM (active). The figure for `CCOC(=O)C(=Cc1ccccc1OC)C(=O)OCC` is 12.6 µM (active). In the case of `Cc1ccccc1NC(=O)CCCn1nc(C)c2c(C)n(-c3ccccc3)nc2c1=O`, the Potency is 10 µM (active).

For the compound `COc1ccccc1OCC(=O)NNc1c2ccccc2nc2ccccc12`, the Potency is 5.01 µM (active). Turning to `OC1C2(Cc3ccccc3)CN3CCN(C2)CC1(Cc1ccccc1)C3` (centres undefined), the Potency is 2 µM (active). The figure for `CCc1ccccc1Nc1nc(N)nc(COC(=O)CCNS(=O)(=O)c2ccccc2)n1` is 12.6 µM (active).

For the compound `C=CCNC(=O)c1onc(CSc2ccc(F)c(F)c2)c1C(=O)O`, the Potency entry was “inactive”. `O=C(/C=C/Sc1ccccc1)c1ccccc1`: the Potency was 11.2 µM (active). As for `COc1cc2cc(CN(CCc3ccccc3C)C(=S)NCCCN3CCOCC3)c(=O)[nH]c2cc1OC`, the Potency was 4.47 µM (active). The figure for `CC(=O)N1c2ccc(S(=O)(=O)NCCC(=O)NC3CCCC(C)C3C)cc2CC1C` (centres undefined) is 14.1 µM (active); for `Cc1onc(-c2c(Cl)cccc2Cl)c1C(=O)NC1CCCCC1` it is 11.2 µM (active). The entry for `CN(Cc1c(C(=O)N/N=C/c2cccc(O)c2)nnn1-c1nonc1N)c1ccccc1` is “inactive”. Regarding `O=C(CCCN1C(=O)/C(=C/c2cccs2)SC1=S)Nc1ccc(O)cc1`, the Potency is 7.08 µM (active). The figure for `O=C1c2ccccc2C(=Nc2ccccc2)C1c1cccc(Br)c1` (centres undefined) is 3.98 µM (active); for `CC(=O)Nc1ccc(NC(=O)c2ccc(C3SCC(=O)N3CCc3ccccc3)cc2)cc1` (centres undefined) it is 12.6 µM (active). For `C/C(=N\NC(=S)NCC(C)(C)C)c1cc(F)cc(F)c1O`, the Potency was 11.2 µM (active).

On to `Cn1nc(CC(=O)Nc2ncc(Br)s2)c2ccccc2c1=O`, for which the Potency was 7.94 µM (active).
